These results are taken from PubChem BioAssay (Tox21).

Molecules are shown by their SMILES. Values without a mark were called inactive. Inconclusive results are not listed. Active and inactive are the calls of the source. Unless noted, calls come from the whole dose curve; as a rule, active = well fitted curve in the direction sought with a large enough effect in the repeat runs; inconclusive = weak or mixed curves; inactive = no such curve, though single readings can be large; an effect the other way counts as inactive or inconclusive.

Assay [1] can be described thus: qHTS assay for small molecule agonists of the p53 signaling pathway (AID 651631; calls by dose curve; note: nearly all actives have a fitted effect of over 15% in size; note: potency is the fitted concentration of half-maximal effect). In outline:
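p53RE-bla HCT-116 cells; compounds 16 h, 37 °C; LiveBLAzer B/G FRET substrate 2 h RT; fluorescence intensity read-out, qHTS format.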

Assay [2] is described as follows: qHTS assay for small molecules that induce genotoxicity in human embryonic kidney cells expressing luciferase-tagged ATAD5 (AID 651632). Note: nearly all actives have a fitted effect of over 15% in size. In outline:
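HEK293T cells carrying luciferase-tagged ATAD5 were given compound or DMSO vehicle and incubated 16 hr at 37C, 5% CO2. Luciferase activity was read after 30 min at room temperature with Amplite; a rise signals genotoxic stress.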
On the technique in general: Quantitative high-throughput screening tests each substance at several concentrations.

Assay [3] can be described thus: qHTS assay for small molecules that induce genotoxicity in human embryonic kidney cells expressing luciferase-tagged ATAD5 - cell viability (AID 651634; calls by dose curve; note: nearly all actives have a fitted effect of over 25% in size). Put shortly: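 HEK293T cells carrying luciferase-tagged ATAD5, 2,000 cells/well, exposed to compound for 15.5 hr at 37C. Viability read as live-cell protease activity by CellTiter-Fluor fluorescence after 30 min at 37C.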

The nature of assay [4]: qHTS assay to test for compound auto fluorescence at 590 nm (red) in HepG2 cells (AID 720674). In outline: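 We screened compounds on adherent HepG2 cells, incubating them for an hour at 37 C in 5% CO2 before reading emission at 590 nm under 540 nm excitation; values reflect equivalence to Rose Bengal sodium fluorescence.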
A short description of assay [5]: qHTS assay to test for compound auto fluorescence at 535 nm (green) in HepG2 cells (AID 720675).
Assay [6] can be described thus: qHTS assay to test for compound auto fluorescence at 460 nm (blue) in HEK293 cells (AID 720678). Put shortly:
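HEK293 cells (2,000 per well, medium with 10% dialyzed FBS) attached for 4-5 hr at 37C, then received compound and stood overnight at 37C, 5% CO2. Blue fluorescence was read at Ex/Em 405/460 nm and expressed relative to triamterene.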

Assay [7] is described as follows: qHTS assay to test for compound auto fluorescence at 590 nm (red) in HEK293 cells (AID 720679). In outline: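 HEK293 cells (2,000/well, medium with 10% dialyzed FBS) attached for 4-5 hr at 37C, received 23 nL compound and were incubated overnight at 37C, 5% CO2. Red fluorescence was then read at 540/590nm Ex/Em, referenced to Rose Bengal sodium.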
Assay [8] in a line: qHTS assay to test for compound auto fluorescence at 535 nm (green) in HEK293 cells (AID 720680).
Assay [9] can be described thus: qHTS assay to test for compound auto fluorescence at 460 nm (blue) in HEK293 cell free culture (AID 720681). Put shortly: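 Blue fluorescence (Ex 405/Em 460 nm, triamterene-equivalent) was read immediately after pin transfer of compound or DMSO into medium (DMEM, 10% FBS) without cells.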
A short description of assay [10]: qHTS assay to test for compound auto fluorescence at 535 nm (green) in HEK293 cell free culture (AID 720682). Put shortly:
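Cell-free medium (DMEM, 10% FBS) receives compound or DMSO by pintool. Plate read directly at Ex 485/Em 535 nm. Signal converted to fluorescein equivalency.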

Assay [11] can be described thus: qHTS assay to test for compound auto fluorescence at 590 nm (red) in HEK293 cell free culture (AID 720683). In outline:
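Red-channel autofluorescence of compounds in culture medium (DMEM, 10% FBS), no cells, measured at 540/590 nm. Rose Bengal sodium is the reference fluorophore for equivalence.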

A short description of assay [12]: qHTS assay to test for compound auto fluorescence at 590 nm (red) in HepG2 cell free culture (AID 720684). In outline:
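Plate contents were MEM with 10% FBS plus test compound or DMSO, no cells. Fluorescence was recorded with 540 nm excitation and 590 nm emission.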

Assay [13] in a line: qHTS assay to test for compound auto fluorescence at 460 nm (blue) in HepG2 cell free culture (AID 720685). In outline:
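Compound (23 nL) or DMSO pinned into cell-free MEM with 10% FBS; blue fluorescence read at 405/460 nm excitation/emission, expressed as auto-fluorescence equivalency to triamterene.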

Assay [14] can be described thus: qHTS assay to test for compound auto fluorescence at 535 nm (green) in HepG2 cell free culture (AID 720686).
Assay [15] is described as follows: qHTS assay to test for compound auto fluorescence at 460 nm (blue) in HepG2 cells (AID 720687). In outline: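 Blue-channel autofluorescence (Ex/Em 405/460 nm, triamterene-equivalent) was measured after 1 hr compound exposure at 37 C, 5% CO2. Cells were HepG2, plated overnight at 37 C in MEM plus 10% FBS.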
For assay [16], the target named is Glucocorticoid receptor (Homo sapiens) (UniProt P04150). In words: qHTS assay to identify small molecule agonists of the glucocorticoid receptor (GR) signaling pathway (AID 720691; active = well fitted activation curve with a large enough effect in the signal ratio in the repeat runs, not every such curve was filed as active; the % refers to the signal ratio). In outline: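 GR-bla HeLa cells carrying a GRE-driven beta-lactamase reporter, exposed to compounds for 18 h at 37 C. Reporter activation read as fluorescence after 2 h with LiveBLAzer B/G FRET substrate at room temperature.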

Assay [17] has the same target. The assay can be described thus: qHTS assay to identify small molecule antagonists of the glucocorticoid receptor (GR) signaling pathway (AID 720692; active = well fitted inhibition curve with a large enough effect in the signal ratio in the repeat runs, not every such curve was filed as active; the % refers to the signal ratio). In outline:
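GR-bla HeLa cells carrying a GRE-driven beta-lactamase reporter received compound after 4 h plating, then dexamethasone (5 nM final). After 18 h at 37C, the FRET substrate was loaded for 2 h at room temperature and fluorescence read.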

Assay [18] can be described thus: qHTS assay for small molecule agonists of the p53 signaling pathway - cell viability (AID 651633; calls by dose curve;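 note: p53RE-bla HCT reporter cells with a stable beta-lactamase p53 reporter; series mostly up to about 83 µM; nearly all actives have a fitted effect of over 30% in size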). In outline:
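Viability counter-read: CellTiter-Glo luminescence (30 min, room temperature) in the same p53RE-bla plates. These plates had been exposed to compounds for 16 h at 37 C.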

Assay [19] is described as follows: qHTS assay for small molecule disruptors of the mitochondrial membrane potential - cell viability (AID 720634; calls by dose curve;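 note: human HepG2 liver cancer cells; series mostly up to about 83 µM; nearly all actives have a fitted effect of over 20% in size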). Put shortly:
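HepG2 cells, 2,000 per well, attached overnight, then treated 1 hr at 37 C, 5% CO2. Viability read as ATP by CellTiter-Glo luminescence after 30 min at room temperature. Read in the same wells as the m-MPI membrane-potential dye assay.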

Assay [20] in a line: qHTS assay for small molecule disruptors of the mitochondrial membrane potential (AID 720635). Put shortly: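 Mitochondrial membrane potential tracked with Mito-MPS dye, red aggregates (ex 540/em 590 nm) against green monomers (ex 490/em 535 nm). Compound treatment 1 hr at 37C, dye 30 min in HepG2.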
% is set by controls: 0 for no effect and ±100 for the full control effect.

Glucocorticoid receptor (Homo sapiens), sequence (P04150 whole entry, looked up): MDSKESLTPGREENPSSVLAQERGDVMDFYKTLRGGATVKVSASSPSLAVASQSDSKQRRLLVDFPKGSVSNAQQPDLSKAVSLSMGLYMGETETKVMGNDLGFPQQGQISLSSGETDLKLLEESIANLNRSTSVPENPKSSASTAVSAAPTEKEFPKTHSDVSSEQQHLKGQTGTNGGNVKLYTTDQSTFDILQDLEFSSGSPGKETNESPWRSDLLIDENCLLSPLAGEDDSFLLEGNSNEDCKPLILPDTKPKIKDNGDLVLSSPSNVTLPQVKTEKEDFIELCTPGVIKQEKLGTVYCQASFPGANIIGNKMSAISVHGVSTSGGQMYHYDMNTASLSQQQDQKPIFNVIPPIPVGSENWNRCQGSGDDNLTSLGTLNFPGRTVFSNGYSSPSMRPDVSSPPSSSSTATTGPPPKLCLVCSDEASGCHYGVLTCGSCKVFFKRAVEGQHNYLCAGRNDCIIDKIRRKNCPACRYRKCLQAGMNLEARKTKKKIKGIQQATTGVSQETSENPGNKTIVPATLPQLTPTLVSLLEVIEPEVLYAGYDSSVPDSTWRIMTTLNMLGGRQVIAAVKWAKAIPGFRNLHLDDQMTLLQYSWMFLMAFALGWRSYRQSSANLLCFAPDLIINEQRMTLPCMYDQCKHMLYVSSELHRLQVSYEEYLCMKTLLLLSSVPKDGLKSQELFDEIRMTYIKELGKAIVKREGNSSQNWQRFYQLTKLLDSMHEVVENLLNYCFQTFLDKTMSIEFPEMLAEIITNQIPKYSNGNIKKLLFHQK

In the case of `C[C@H](CN1CCOCC1)C(C(=O)N1CCCC1)(c1ccccc1)c1ccccc1`, the Potency entry in [1], in [3], in [16] and in assay [17] was “inactive” in each case. For the same compound, the compound was called inactive in assay [2], in [4], in [5], in [6], in [7] and in [8]. Moreover, the call in assay [9], in [10], in assay [11], in assay [12], in [13] and in [14] was inactive. The compound was classed as inactive in assay [15].
Consider `N#CN`, for which the outcome in assay [2], in assay [4], in [5], in assay [6], in [7] and in assay [8] was inactive. The result in [9], in [10], in assay [11], in assay [12], in [13] and in [14] was inactive. Moreover, the call in assay [15] was inactive. In addition, the Potency entry in assay [18], in assay [3], in assay [19], in [16] and in assay [17] was “inactive” in each case.
With `CCOC(=O)CCl`, the call in assay [2], in assay [4], in assay [5], in assay [6], in assay [7] and in assay [9] was inactive. Besides, the outcome in assay [10], in [11], in [12], in assay [13], in [14] and in assay [15] was inactive. In addition, the Potency entry in [18], in assay [3], in [19], in [16] and in assay [17] was “inactive” throughout.
On to `C#CCOC(=O)/C=C(C)/C=C/CC(C)CCCC(C)C` (centres undefined), for which the Potency result in assay [1] and in assay [16] was “inactive” each time. Moreover, the outcome in [2], in [4], in [5], in assay [6], in assay [7] and in assay [8] was inactive. In addition, the compound was called inactive in assay [9], in assay [10], in assay [11], in [12], in assay [14] and in assay [15].
As for `C#CC(C)(C)O`, the compound was classed as inactive in [2], in [4], in assay [5], in assay [6], in [7] and in [8]. The result in assay [9], in [10], in [11], in [12], in assay [13] and in assay [14] was inactive. Moreover, the result in [15] was inactive. In addition, the Potency entry in assay [18], in [3] and in assay [19] was “inactive” in each case.
For `CN(C)C(=O)Oc1cc(OC(=O)N(C)C)cc(C(O)CNC(C)(C)C)c1` (centres undefined), the Potency result in assay [1], in assay [16] and in assay [17] was “inactive” throughout. The result in [2] was inactive. Moreover, in [4], the fluorescence, relative to Rose Bengal was 0.42% [at 18.6 µM]. In addition, the fluorescence, % of fluorescein control in [5] was 0.0476% [at 18.6 µM]; in assay [14] it was -0.0661% [at 18.6 µM]. In assay [6], the fluorescence, % of triamterene was 0.0042% [at 18.6 µM]. For the same compound, the fluorescence, % of fluorescent control in assay [7] is 0.104% [at 18.6 µM]; in assay [9] it was 0.0217% [at 18.6 µM]; in assay [11], -0.0016% [at 18.6 µM]; in assay [15], 0.0969% [at 18.6 µM]. Besides, in assay [8], the fluorescence, % of fluorescein was 0.102% [at 18.6 µM]. Also, the activity change in assay [10] was -0.0374% [at 18.6 µM]. Also, in [12], the fluorescence, % of Rose Bengal was -0.0966% [at 18.6 µM].
Turning to `CC(C)[C@]12CC(=O)[C@H](C)[C@H]1C2`, the call in assay [2], in assay [5], in assay [6], in assay [7], in assay [8] and in [9] was inactive. Also, the result in assay [10], in assay [11], in assay [12], in [13], in assay [14] and in [15] was inactive. The Potency entry in [18], in assay [3], in assay [19] and in assay [20] was “inactive” in each case.
Turning to `Cn1c(CCCC(=O)O)nc2cc(N(CCCl)CCCl)ccc21`, the Potency in [1] was 26.6 µM (active). In addition, the call in assay [2], in [6], in assay [7], in assay [8], in [9] and in assay [10] was inactive. For the same compound, the call in [11], in assay [12], in [13], in [14] and in assay [15] was inactive. Also, the Potency entry in assay [3], in [19], in [16] and in assay [17] was “inactive” in each case.
For the compound `Cc1ccc(Cl)c(O)c1`, the call in [2], in assay [4], in assay [5], in [6], in assay [7] and in assay [8] was inactive. For the same compound, the call in assay [9], in [10], in assay [11], in assay [12], in assay [13] and in [14] was inactive. Further, the compound was classed as inactive in [15]. For the same compound, the Potency result in assay [18], in assay [3], in assay [19], in [16] and in assay [17] was “inactive” throughout.
`CC(C)(O)C(Cl)(Cl)Cl`: the Potency entry in assay [1], in assay [19], in assay [20] and in [16] was “inactive” throughout. The call in assay [2], in assay [5], in assay [6], in [7], in assay [8] and in assay [9] was inactive. The compound was classed as inactive in assay [10], in assay [11], in [12], in assay [14] and in assay [15].
On to `ClCCCCCCCl`, for which the outcome in [2], in [4], in assay [5], in assay [6], in assay [7] and in assay [8] was inactive. In addition, the compound was called inactive in [9], in [10], in assay [11], in assay [12], in assay [13] and in assay [14]. Moreover, the call in assay [15] was inactive. The Potency result in [3], in assay [19], in assay [16] and in assay [17] was “inactive” each time.
Consider `CCOC(=O)COc1ccc(Cl)cc1Cl`, for which the call in assay [2], in assay [5], in [6], in assay [7], in assay [8] and in assay [9] was inactive. For the same compound, the outcome in assay [10], in assay [11], in assay [12], in assay [14] and in [15] was inactive. Moreover, the Potency result in [18], in [3], in assay [19] and in assay [16] was “inactive” throughout.
